Over roughly 2,700 sequences, “arbitrary fluorescence units” has its median near 4,100; the highest 2% begin near 54,000. What follows is part of a selection rich in the highest values, with near analogues and random picks from the rest.
target: T1, ETS1 (UniProt P14921); assay: ETS1 binding intensity (PBM fluorescence) (arbitrary fluorescence units); higher = stronger binding; settings: ETS1 concentration 10 nM
T1 sequence: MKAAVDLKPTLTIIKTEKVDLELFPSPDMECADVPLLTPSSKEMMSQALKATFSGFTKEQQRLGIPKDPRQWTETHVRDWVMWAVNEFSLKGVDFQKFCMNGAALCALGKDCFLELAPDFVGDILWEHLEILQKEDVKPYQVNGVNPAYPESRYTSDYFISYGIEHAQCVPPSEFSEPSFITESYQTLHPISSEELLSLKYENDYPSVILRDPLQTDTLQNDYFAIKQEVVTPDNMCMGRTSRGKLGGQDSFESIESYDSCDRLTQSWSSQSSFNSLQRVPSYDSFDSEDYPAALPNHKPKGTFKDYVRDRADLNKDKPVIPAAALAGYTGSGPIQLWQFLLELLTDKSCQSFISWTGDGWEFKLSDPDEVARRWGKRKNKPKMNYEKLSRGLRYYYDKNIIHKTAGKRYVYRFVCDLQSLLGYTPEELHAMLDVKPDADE
Experimental: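 gcPBM on wild-type 36-bp genomic probes with two neighbouring ETS1 sites (4-24 bp apart). Recombinant human ETS1 (10 nM) was detected with anti-ETS1 antibody fluorescence. Values are medians over 3 replicate spots. The probes sit in constant array flanks that are not printed.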

Sequence | ETS1 binding intensity
GCCCACATCCGGCCCCTCCTTGCCCCGGAACCTCCT | 70100
AGATCGCTGGCTTCCTGTGTTTTTCCTGGACTCAGG | 14800
CCTGGCCGGAAACTGAGCCGTTCACTTCCGCCACCA | 14000
AAAGCGCATTGCGGATGGCAATTCCGGTGCGTCATT | 732
AACGTCCAGGAGGAAGTCAATTTCCTGGCCCTCAAT | 5100
CGCCGGAAGTGGTCGCGGGTCGTTCTGCTTCCTGCC | 18000
TGCCACCACACCAGGATGCTTCCGTCTTTGAAGGCA | 1030
CAACAGGAAATACATACCTGTCCTGAGAGGAAGCAC | 7320
ACTTGACATTTCCTGCCTCCTGTTTCCTCATCACTC | 22500
CAATTGAGGAAACAGGACCAAAGACAGGAAATGGCT | 2860
AGCAACTTCCGGTGCGCTTAGCGTTACTTCCGGCGC | 116000
TGACAAGAGCCGGAACCGTCACTTCCGGCGGCGCGG | 24700
TGAAGACGGAAACCTGAGAACACCATTTCCTGTGCT | 4470
GCGGTTACTTCCGGTCACTTTCGCCGGAACCTGACT | 86200
GGTGTTCCGGACCCGCGCGGTGCGGGGAGGAAGGCC | 1700
TGGGGTCTTCCGGTTGGACCCCTGCTTCCGCTGATT | 24400
GCAGGAGACGGAAGATGCATGGGTTTCCTGGCGCGC | 424
CGCCGCCGGAAGTGCCTGGCCTCACTTCCGGTCAGA | 37200
GCTGCAACTTCCGGTGCGCTAGCCGGAAACGCGGGT | 78200
AAGGGAATCTGGGAAATGTAGTTTCCTGCAATCCAG | 540
TGCCCTGCCTGCTTCCTCCCTTCCTTTCAACCCCAA | 2350
CGGCCCTTCCATTTCCTGCCTTCCTGCCTGCATTTG | 24200
TCTACTTCCGGTTTGCCTGTGAATTCTTTCCTGGGC | 153000
GAGCACGACTTCCGGCCTGAAAAGGAAGTCTCCTCC | 89000
CAACTTGTCGGAGCGGAACTTCCGGCGTCCTCCCTG | 22800
GAGACGGGACTTCCGGCTCCCGGGGAAGTCCCGCCC | 53500
AGCACTTCCTCAATTTCTGGCTCTACAGGATATTTC | 16100

Sequence | ETS1 binding intensity
CGCCGCATCCGGTAGCGAGAGTTCAACTTCCTGACT | 56600
ATCTGCAGGATGTAAGAAGAATAGAAGGAAGCTGGG | 1930
GGGTCTTCCGGCCCTCTCGAAAATCATTTCCGGCAT | 22500
CGGGCACTTCCGGCGCGAACCGCTACTTCCGGTGCG | 95900
GGCCGCTTCCGAGCGCCGCCAACCGCTTCCGGGTTC | 5250
GGGCCTAGGAAATGCCGCACTACAACTTCCGTCGGG | 992
ACAGCTTCCGGTTTTGCAAGACAATGCTTCCTTCTC | 87800
GGTCCGGAAGGGAGGAGAACACAAGCAGGATATAAC | 860
TCGGCCACTTCCGGCGCGCGGGGCGGAAAGCGGGCG | 75800
TTCATTTCCGGCGGCGGAGGCGGCAGTTTCCTAAGC | 73000
AGGCAGGAAGTACCGCCTGATGCTCAGCTTCCGCTG | 9880
CAGACTTCCGGGGTCGAGAACTACAACTTCCGACTT | 61700
GGGCGGGACTTCCGGCAAGGCGCGGAAGCGGCGGTA | 46400
CTGTCACACAGGAAGACCACACAGGAAGACCAGGTG | 1320
ACGTCACTTCCGGCGCCGGGGCTCACTTCCTGGTGC | 87500
GAGGGTAACTTCCTGTTTCTGCCTTCCGGGTTTGAG | 47100
TGTTATTGGACAACTTCCAGGAAAACATCCTCAAGA | 273
TGAAACAGGAAGTCAGCTTCACAGCAGGAAGCAGAC | 16400
GGGTGCGGAAACGCGGCAGCCGCGGCCGGATGCTGC | 2710
GCGCTTCGGGCCCTTCCGGCTTCCCGGGCCTCCCGG | 8330
CCTGAGTTTCCTTGTCTGGAGCTGCAGGATATTTGT | 800
GCCCCACTTCCCTCCCGCGGTCACACTTCCGGCGGC | 12500
TGCGCCCCGTGCTTCCTGCCATCCTGTGCTCTCTGC | 9740
CGCTGCTTCCGGGTCTCGGCAAGCACTTCCGGGGTG | 30400
TGATTTCCGCTTTCTCCCCAGTGATTGCTTCCTTCA | 68300
GACCGCAGGAAGGGACGCGGCCGCACTTCCGGCGAC | 8620
GCACCAAGGGAAGTGGTTAAAACAGGAAGACCCGCT | 919

Sequence | ETS1 binding intensity
CCCAGCTAAAGGAAGTCTGGCACTTCCTCTCCTCAA | 2990
CGTCCTGACTTCCGGGGCGGGACGGAAGAGCGGGCG | 25800
ACAACTTCCGGCTGTAAAGATGGCGGCTTCCTAGTG | 96400
CTCAACTTCCGGAGGCGGCAGACTTTTTCCGTCAAG | 36700
GGAAAGACGGCAGGAAATGGGGAAGTGGGAGGGAGA | 6220
CCATTCATTTCCTGCCTCCCCGAGTTCCGGCTGCGG | 35800
TTATTCTGTTTCCGGCAGTTTTACTTCCGTTTGTTT | 15900
CACCACTTCCTGTTTCTGAGTCATCAGGAAGGTAAT | 58900
GCCCTTCCGGTTATTTCCCTTCCTGTTTGTCTGCCT | 48700
AGCAGGAAGGACCTCAGTCCTCCAGTGCGGATGCTG | 207
GGGCACTTCCGGGGCCGGCGCCCAGAGTTCCGGGAG | 46800
CCCCACATCCGGTGCGGCGACGCCACTTCCGCCCAC | 78100
TCATCTCTCCTGCAGGAAGGAAGTCCTGCCTCCCAC | 315
ACCAGGGCTGCTTCCTCACATTTCCGGTCCTGAAAA | 27700
GCCGCGGCGGAAGAGGCTCGGGGAGGAAGTTATTTG | 1880
CTCTGTGACTTCCTGGAGACTCACTTCCTAGATGAG | 11300
TCCGCGTCCCCACATCCTCCGGATGCCCAGCGGTTG | 1980
CTTCCCTGGTAACATCCGGCATCCTGGGGCTGCCAA | 18800
GTAACAGGAAGAAAATAATTTACCACATCCTTTATT | 975
CGGGGCTCCCGGAAGCCGCCCCTTCCGCCAGCTTGC | 4520
TGCCACATCCTGTCTTTTTACCTCCTTTCCTGCTTA | 51200
TGGTAACAGGCATTTCCGGTTTCCGGCCGGCTCCCT | 61800
GCCCGAGCCGCTTCCGGGTACTTCCGGCGGCCGCGG | 39600
TCAACATCCTGCTTCTCAGGGCACCACAGGAAATGT | 36600
ACCCGGAAGCGCTTCACCCAGCCTGAGCGGAAGAAC | 5640
CGGCGGCTGCCGGAAAGCCACTTCCGGCCTGCTCCA | 25400

— the supplement of paper PMC10681739
